Results taken from PubChem BioAssay (NCATS).
Results filed as inconclusive are left out. Where a call stands in place of a potency, no number is given. A number with no mark means an inactive call. Active and inactive are the calls of the source. Calls come from the whole dose curve; as a rule, active = well fitted curve in the direction sought with a large enough effect; inconclusive = small, poorly fitted or top-dose-only effect, or another doubt; inactive = no such curve, though single readings can be large; an effect the other way counts as inactive or inconclusive.

Legend:
[1] = target: Rap guanine nucleotide exchange factor 3 (Homo sapiens) (UniProt O95398); assay: Confirmatory qHTS for antagonist of cAMP-regulated guanine nucleotide exchange factor 3 (EPAC1) (AID 1645880); conditions: EPAC1 Rap1B-BODIPY-GDP exchange, fluorescence; activity, negative = inhibition: at 115 µM (top of the series); note: nearly all actives have a fitted effect of over 55% in size; note: potency is the fitted concentration of half-maximal effect
Method in brief: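 Nucleotide exchange uses 100 nM EPAC1, 250 nM RAP1B-BODIPY-GDP and 50 uM GDP, with compounds in a concentration-titration series. After 5 min at room temperature, fluorescence (480 nm ex/540 nm em) is read every 5 min for 30 min. Data are normalized to control ATA and DMSO.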

[2] = target: Rap guanine nucleotide exchange factor 3 (Homo sapiens) (UniProt O95398); assay: Confirmatory qHTS for agonist of cAMP-regulated guanine nucleotide exchange factor 3 (EPAC1) (AID 1645881); note: nearly all actives have a fitted effect of over 75% in size; note: potency is the fitted concentration of half-maximal effect;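 for activation: EPAC1 catalysed release of BODIPY-GDP from Rap1B seen as fluorescence loss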
[3] = target: Rap guanine nucleotide exchange factor 4 (Homo sapiens) (UniProt Q8WZA2); assay: Confirmatory qHTS for agonist of cAMP-regulated guanine nucleotide exchange factor 4 (EPAC2) (AID 1645884);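 note: nucleotide exchange releases bodipy-GDP from Rap1 and this lowers its fluorescence; nearly all actives have a fitted effect of over 65% in size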; note: potency is the fitted concentration of half-maximal effect
[4] = target: Rap guanine nucleotide exchange factor 3 (Homo sapiens) (UniProt O95398); assay: Counterscreen qHTS for antagonist of cAMP-regulated guanine nucleotide exchange factor 3 (EPAC1) (AID 1645888);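 note: fluorescence loss as bound BODIPY-GDP is released from Rap1B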
Method in brief: (§1)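 Rap1B-BODIPY-GDP 250 nM + GDP 50 uM; cpds 7-pt, final 9.74 nM–152 uM (activator mode) or from 7.32 nM upwards (inhibitor mode); RT; FI 480/540 nm at 5 and 30 min, then ± cAMP, reread.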

[5] = target: Rap guanine nucleotide exchange factor 3 (Homo sapiens) (UniProt O95398); assay: Counterscreen qHTS for agonist of cAMP-regulated guanine nucleotide exchange factor 3 (EPAC1) (AID 1645889); note: nearly all actives have a fitted effect of over 40% in size; note: potency is the fitted concentration of half-maximal effect
Method in brief: as §1

Sequence of Rap guanine nucleotide exchange factor 4 (Homo sapiens) (Q8WZA2 whole entry, looked up): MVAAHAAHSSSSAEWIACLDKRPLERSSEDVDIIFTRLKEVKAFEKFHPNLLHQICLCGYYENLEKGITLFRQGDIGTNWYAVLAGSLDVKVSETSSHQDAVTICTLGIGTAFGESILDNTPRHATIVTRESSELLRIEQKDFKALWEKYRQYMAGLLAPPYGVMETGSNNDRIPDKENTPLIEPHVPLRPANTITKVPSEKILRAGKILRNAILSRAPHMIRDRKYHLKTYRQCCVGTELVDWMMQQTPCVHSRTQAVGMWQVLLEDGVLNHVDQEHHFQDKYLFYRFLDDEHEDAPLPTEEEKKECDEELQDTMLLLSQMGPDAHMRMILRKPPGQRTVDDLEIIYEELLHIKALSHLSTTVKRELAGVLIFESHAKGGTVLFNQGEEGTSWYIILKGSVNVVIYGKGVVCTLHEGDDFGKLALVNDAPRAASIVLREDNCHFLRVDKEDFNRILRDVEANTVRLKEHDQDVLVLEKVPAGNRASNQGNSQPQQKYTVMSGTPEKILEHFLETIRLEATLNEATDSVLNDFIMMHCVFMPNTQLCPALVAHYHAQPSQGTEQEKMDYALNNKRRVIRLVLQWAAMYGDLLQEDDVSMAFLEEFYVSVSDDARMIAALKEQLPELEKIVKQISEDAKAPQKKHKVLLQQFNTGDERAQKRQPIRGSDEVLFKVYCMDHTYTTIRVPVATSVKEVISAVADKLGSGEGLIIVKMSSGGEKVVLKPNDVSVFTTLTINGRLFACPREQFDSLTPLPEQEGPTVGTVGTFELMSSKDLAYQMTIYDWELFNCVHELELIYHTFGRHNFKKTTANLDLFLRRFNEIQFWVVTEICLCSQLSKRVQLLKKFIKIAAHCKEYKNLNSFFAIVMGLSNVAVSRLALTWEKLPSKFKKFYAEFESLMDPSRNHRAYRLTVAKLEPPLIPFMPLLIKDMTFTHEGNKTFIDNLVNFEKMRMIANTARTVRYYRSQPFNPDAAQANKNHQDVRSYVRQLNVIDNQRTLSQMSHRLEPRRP
Sequence of Rap guanine nucleotide exchange factor 3 (Homo sapiens) (O95398 whole entry, looked up): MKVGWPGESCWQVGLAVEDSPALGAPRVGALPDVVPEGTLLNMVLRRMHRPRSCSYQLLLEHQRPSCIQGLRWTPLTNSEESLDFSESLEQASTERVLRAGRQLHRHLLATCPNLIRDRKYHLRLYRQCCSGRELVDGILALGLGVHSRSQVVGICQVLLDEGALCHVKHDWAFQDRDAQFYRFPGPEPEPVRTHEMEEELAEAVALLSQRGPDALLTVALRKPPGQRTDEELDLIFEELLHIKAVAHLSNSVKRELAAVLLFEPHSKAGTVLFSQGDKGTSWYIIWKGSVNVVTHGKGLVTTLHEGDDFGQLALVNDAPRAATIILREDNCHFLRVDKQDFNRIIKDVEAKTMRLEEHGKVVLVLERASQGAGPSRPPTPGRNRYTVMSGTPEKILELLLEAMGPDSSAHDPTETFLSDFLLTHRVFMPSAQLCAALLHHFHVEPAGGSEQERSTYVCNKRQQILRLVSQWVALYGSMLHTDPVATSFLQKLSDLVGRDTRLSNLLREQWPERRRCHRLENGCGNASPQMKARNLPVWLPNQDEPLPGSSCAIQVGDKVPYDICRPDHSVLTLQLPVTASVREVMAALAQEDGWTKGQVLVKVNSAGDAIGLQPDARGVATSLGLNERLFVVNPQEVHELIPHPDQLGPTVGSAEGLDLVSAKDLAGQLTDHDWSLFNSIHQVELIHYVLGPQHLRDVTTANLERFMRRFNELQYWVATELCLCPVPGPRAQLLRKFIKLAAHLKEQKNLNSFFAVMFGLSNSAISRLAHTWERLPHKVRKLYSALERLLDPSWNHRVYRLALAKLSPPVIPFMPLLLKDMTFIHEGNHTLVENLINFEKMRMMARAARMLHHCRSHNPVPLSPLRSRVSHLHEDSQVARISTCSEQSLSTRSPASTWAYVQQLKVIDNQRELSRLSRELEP

Structure (SMILES) | Potency [1] | Potency [2] | Potency [3] | Potency [4] | Potency [5] | activation [3] | activity change, negative = inhibition [4] | activation [5]
CCOc1ccc(Br)cc1S(=O)(=O)Nc1ccc(S(=O)(=O)Nc2cc(C)on2)cc1 | 19 µM (active) | inactive | inactive | inactive | inactive | – | – | –
c1ccc(C(c2ccccc2)c2ccn[nH]2)cc1 | inactive | inactive | – | – | – | 1.43% [at 17.1 µM, percent relative to cAMP agonist control] | -9.38% [at 30.8 µM] | 11.3% [at 30.8 µM]
COc1ccccc1C1CCN(c2ccc(CO)cc2[N+](=O)[O-])CC1 | inactive | inactive | inactive | inactive | inactive | – | – | –
O=S1(=O)[C@H]2CC3O[C@]2(C[C@@H]3c2ccc(F)cc2)CN1Cc1ccc(Cl)cc1 | inactive | inactive | inactive | inactive | inactive | – | – | –
O=C1c2cccc3cccc(c23)N1Cc1cccc(F)c1 | inactive | inactive | – | – | – | 7.33% [at 17.1 µM, percent relative to cAMP agonist control] | -7.63% [at 30.8 µM] | 26.6% [at 30.8 µM]
O=c1ccc(-c2ccccc2)nn1Cc1ccc(Cl)cc1 | inactive | inactive | inactive | inactive | inactive | – | – | –
COc1ccc(C2N(c3ccc(Cl)cc3)N=C(C(C)=O)N(C)N2C(C)=O)cc1 (stereo not given) | inactive | inactive | – | – | – | 11.9% [at 17.1 µM, percent relative to cAMP agonist control] | -11.6% [at 30.8 µM] | 29.6% [at 30.8 µM]
O=C(CS(=O)(=O)c1ccccc1)c1cc2cc(F)ccc2oc1=O | 75.7 µM (active) | inactive | inactive | inactive | inactive | – | – | –
Cc1ccc(NS(=O)(=O)c2cccs2)cc1S(=O)(=O)N1CCCCCC1 | inactive | inactive | inactive | inactive | inactive | – | – | –
COc1nc(-c2ccccc2)c2cc(Br)ccc2n1 | inactive | inactive | – | – | – | -6.23% [at 17.1 µM, percent relative to cAMP agonist control] | 8.88% [at 30.8 µM] | 24.2% [at 30.8 µM]
O=C(Cc1ccccc1)Nn1c(O)c(/C=C2\C=Nc3ccccc32)sc1=S | inactive | 112 µM (active) | 100 µM (active) | inactive | 39.8 µM (active) | – | – | –
O=C(O)CN1C(=O)/C(=C\c2cc(Br)ccc2OCc2ccc([N+](=O)[O-])cc2)SC1=S | 30.1 µM (active) | inactive | inactive | inactive | inactive | – | – | –
CC(Oc1ccc(Cl)cc1Cl)c1ccn[nH]1 (stereo not given) | inactive | inactive | inactive | inactive | inactive | – | – | –
Cc1ccc(Cc2c(-c3cccc(Cl)c3)nc3ccc(Br)cn23)cc1 | 75.7 µM (active) | inactive | inactive | inactive | inactive | – | – | –
CC1=C(C(=O)OCc2ccccc2)C(c2ccc(Cl)cc2Cl)NC(=O)N1CCCCCC(=O)O (stereo not given) | 75.7 µM (active) | inactive | inactive | inactive | inactive | – | – | –
Oc1ccc(/C=N/Nc2ncnc3nc[nH]c23)cc1 | inactive | inactive | – | – | – | -0.35% [at 17.1 µM, percent relative to cAMP agonist control] | 4.9% [at 30.8 µM] | 4.78% [at 30.8 µM]
COCc1cc(C)nc(SCC(=O)c2ccc(O)c(O)c2)c1C#N | 37.9 µM (active) | inactive | inactive | inactive | inactive | – | – | –
O=C(c1ccccc1)c1cccc2ccccc12 | inactive | inactive | – | – | – | 6.02% [at 17.1 µM, percent relative to cAMP agonist control] | -2.88% [at 30.8 µM] | 19% [at 30.8 µM]
COc1ccc(-c2csc(NC(=O)c3ccc(C(C)(C)C)cc3)c2C(=O)O)cc1 | 37.9 µM (active) | inactive | inactive | inactive | inactive | – | – | –
Cc1onc(-c2ccccc2)c1C(=O)N1CCc2ccccc21 | inactive | inactive | – | – | – | 1.91% [at 17.1 µM, percent relative to cAMP agonist control] | -17.7% [at 30.8 µM] | 18.4% [at 30.8 µM]
Cc1cc(=O)oc2cc(NC(=O)C(C)Oc3ccccc3)ccc12 (stereo not given) | inactive | inactive | inactive | inactive | inactive | – | – | –
CC(=O)c1cc(C#N)c(N(C)Cc2ccccc2)nc1C | inactive | inactive | – | – | – | 0.456% [at 17.1 µM, percent relative to cAMP agonist control] | -7.5% [at 30.8 µM] | 0.131% [at 30.8 µM]
O=C1c2ccccc2C(Nc2cccnc2)N1Cc1ccccc1Cl (stereo not given) | inactive | inactive | inactive | inactive | inactive | – | – | –
O=C(O)CN1C(=O)/C(=C\c2cc(Br)ccc2OCc2ccccc2Cl)SC1=S | 33.8 µM (active) | inactive | inactive | inactive | inactive | – | – | –
Brc1ccc(C2Nc3cccc4cccc(c34)N2)cc1 | inactive | inactive | inactive | inactive | inactive | – | – | –

Structure (SMILES) | Potency [1] | Potency [2] | Potency [3] | Potency [4] | Potency [5] | activation [3] | activity change, negative = inhibition [4] | activation [5]
COc1ccccc1C(=O)Nc1ccccc1C(=O)N1C(C)CCCC1C (stereo not given) | inactive | inactive | inactive | inactive | inactive | – | – | –
CCC(CC)NC(=O)c1ccccc1Oc1ccccc1 | inactive | inactive | – | – | – | 3.85% [at 17.1 µM, percent relative to cAMP agonist control] | 6.83% [at 30.8 µM] | 13.2% [at 30.8 µM]
O=C(c1ccccc1)c1cccc(C(=O)c2ccccc2)c1 | inactive | inactive | inactive | inactive | inactive | – | – | –
Nc1nc2c(ncn2[C@@H]2O[C@H](CNS(=O)(=O)N3CCCC3)[C@@H](O)[C@H]2O)c(=O)[nH]1 | inactive | inactive | inactive | inactive | inactive | – | – | –
O=C(CN1CCCCCC1)Nc1ccccc1Oc1ccccc1 | inactive | inactive | inactive | inactive | inactive | – | – | –
CCCc1cc(=O)oc2cc(C)cc(OCC(=O)N[C@@H](CSCc3ccccc3)C(=O)O)c12 | inactive | inactive | inactive | inactive | inactive | – | – | –
CCCCN(CCCC)Cc1cc(=O)oc2cc(C)c(Cl)cc12 | inactive | inactive | inactive | inactive | inactive | – | – | –
O=C1c2ccccc2S(=O)(=O)c2cc(N3CCC(C(=O)N4CCCCC4)CC3)ccc21 | inactive | 89.1 µM (active) | 100 µM (active) | inactive | 56.2 µM (active) | – | – | –
CC(=O)Nc1scc(-c2ccccc2)[n+]1-c1ccc(C)cc1 | inactive | inactive | – | – | – | 11.2% [at 17.1 µM, percent relative to cAMP agonist control] | -4.14% [at 30.8 µM] | 4.92% [at 30.8 µM]
COc1ccc([C@H]2CC(=O)C=C(c3cc(OC)ccc3OC)C2)cc1 | inactive | inactive | inactive | inactive | inactive | – | – | –
O=C(O)C1=CC[C@@H](c2ccc(Cl)cc2)N(S(=O)(=O)c2ccc(Cl)cc2)[C@H]1c1ccc(Br)cc1 | 75.7 µM (active) | inactive | inactive | inactive | inactive | – | – | –
Cc1ccc(/C=C2\S/C(=N/S(=O)(=O)c3cccs3)NC2=O)cc1 | 67.5 µM (active) | inactive | inactive | inactive | inactive | – | – | –
O=C(N/N=C/c1ccccc1O)c1ccc2c(c1)OCO2 | inactive | inactive | inactive | inactive | inactive | – | – | –
O=C(Nc1ccc2nc3n(c(=O)c2c1)CCCCC3)c1c(F)ccc([N+](=O)[O-])c1F | 15.1 µM (active) | inactive | inactive | inactive | inactive | – | – | –
CC1CCN(c2ccc3c(c2)S(=O)(=O)c2cccc(C(=O)NC4CCCCC4)c2C3=O)CC1 | inactive | 89.1 µM (active) | 100 µM (active) | inactive | 50.1 µM (active) | – | – | –
CC(C)(C)c1ccc(OCC(=O)Nc2ccc(C(=O)Nc3ccccc3C(=O)O)cc2)cc1 | 75.7 µM (active) | inactive | inactive | inactive | inactive | – | – | –
CNc1ccc(-c2nc(-c3ccco3)no2)cc1[N+](=O)[O-] | inactive | inactive | inactive | inactive | inactive | – | – | –
Cc1nnc(SCCn2c(N3CCC(Cc4ccccc4)CC3)nc3c2c(=O)[nH]c(=O)n3C)s1 | inactive | inactive | inactive | inactive | inactive | – | – | –
Cc1ncc(CO)c2c1Oc1nc(-c3ccccc3F)nc(SCC(=O)N(C)c3ccccc3)c1C2 | 30.1 µM (active) | inactive | inactive | inactive | inactive | – | – | –
O=C1C=C(c2ccccc2Oc2ccccc2)C[C@@H](c2ccc(F)cc2)C1 | inactive | inactive | inactive | inactive | inactive | – | – | –
CCCCOc1ccc(/C=C/C(=O)OCC(=O)NC(=O)NCC(C)C)cc1OCC | inactive | inactive | inactive | inactive | inactive | – | – | –
O=[N+]([O-])c1ccc2nc(NS(=O)(=O)c3ccc(F)cc3)sc2c1 | 42.6 µM (active) | inactive | inactive | inactive | inactive | – | – | –
Cc1ccc2oc(C(=O)N(Cc3ccc(N(C)C)cc3)CC3CCCO3)c(C)c2c1 (stereo not given) | inactive | inactive | inactive | inactive | inactive | – | – | –
CCOC(=O)c1c(NC(=O)/C=C/c2ccc3c(c2)OCO3)sc(C)c1CC | inactive | inactive | inactive | inactive | inactive | – | – | –
